FLuc inh-1: inhibitors of firefly (Photinus pyralis) luciferase. P08659. purified P. pyralis luciferase, luminescence, biochemical. Potency, µM (doses to about 115 µM), usual class: inhibitors. hit rate 2.5% among 76,000. AID 1347043; also: nearly all actives have a fitted effect of over 65% in size
Target sequence (P08659 whole entry, looked up): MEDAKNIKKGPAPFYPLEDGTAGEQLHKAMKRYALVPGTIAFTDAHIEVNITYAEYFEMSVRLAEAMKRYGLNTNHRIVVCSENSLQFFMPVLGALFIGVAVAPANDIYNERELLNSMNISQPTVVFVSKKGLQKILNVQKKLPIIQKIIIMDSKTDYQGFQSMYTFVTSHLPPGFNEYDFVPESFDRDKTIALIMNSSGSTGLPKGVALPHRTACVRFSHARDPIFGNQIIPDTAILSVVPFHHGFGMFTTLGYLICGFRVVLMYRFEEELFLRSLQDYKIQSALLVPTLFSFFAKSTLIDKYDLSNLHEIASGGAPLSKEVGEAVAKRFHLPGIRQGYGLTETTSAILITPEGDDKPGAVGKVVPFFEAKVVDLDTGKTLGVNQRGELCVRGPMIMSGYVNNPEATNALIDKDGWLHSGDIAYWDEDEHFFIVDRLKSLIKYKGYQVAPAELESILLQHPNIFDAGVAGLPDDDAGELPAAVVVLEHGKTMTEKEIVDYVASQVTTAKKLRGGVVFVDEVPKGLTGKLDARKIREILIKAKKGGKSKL
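Inhibitors were tested against purified firefly luciferase in a biochemical, low-substrate format (both substrates at 10uM) and luminescence measured with a CCD imager.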
HEK293 tox: HEK 293 cell cytotoxicity | HEK 293 viability, ATP luminescence (CellTiter-Glo), 48-72 h | Potency, µM (series often up to 115 µM), actives largely listed as inhibitors | hit rate 6.6% among 94,000; also: nearly all actives have a fitted effect of over 60% in size
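Read-out: CellTiter-Glo ATP luminescence. Cells: HEK 293, 250 cells/well. Exposure: 48 or 72 hr, 37 degree Celsius.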
NIH3T3 tox: NIH 3T3 cell cytotoxicity | NIH 3T3 viability, CellTiter-Glo ATP luminescence, 48-72 h | Potency, µM (highest dose often 96.7 µM), most hits filed as inhibitors | hit rate 4.3% among 94,000 | AID 1345082; also: nearly all actives have a fitted effect of over 55% in size
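Viability of NIH 3T3 cells after 48 or 72 hr compound treatment at 37 °C was assessed by CellTiter-Glo, with luminescence imaged following a 10 min room-temperature step.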
NPR1 antag: blocks ANP-stimulated signaling of human Npr1 receptor. P16066. HEK293 hNpr1 GloSensor cGMP, ANP-stimulated luminescence. Potency, µM (doses to about 46.3 µM), most hits filed as inhibitors. hit rate 1.6% among 76,000; calls by dose curve; also: nearly all actives have a fitted effect of over 60% in size
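Compound pre-incubated 30 min at room temperature on GloSensor-loaded HEK293 cells stably carrying hNpr1 and the pGS-40F cGMP biosensor. Stimulation uses hNppA at 0.1 nM final; luminescence is taken at baseline and 20 min post-agonist.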
FLuc SDR -ATP: firefly luciferase binding stabilization, ATP absent; Purified FLuc-C-HiBiT, Nano-Glo HiBiT luminescence, no ATP; AID 1963318; Potency, µM (doses to about 32.7 µM), actives largely listed as activators; hit rate 7.8% among 1,300; shares compounds with FLuc inh-1; also: nearly all actives have a fitted effect of over 55% in size
FLuc SDR ATP: firefly luciferase binding stabilization, ATP added; shares compounds with FLuc inh-1; purified FLuc-C-HiBiT + ATP, HiBiT complementation luminescence; Potency, µM (doses to about 32.7 µM), actives largely listed as activators; hit rate 8.7% among 1,300;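 also: signal reports ligand binding via conformational change of the enzyme rather than luciferase catalysis; nearly all actives have a fitted effect of over 55% in size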
FLuc inh-2: blocks firefly luciferase enzymatic activity. hit rate 42% among 1,300. shares compounds with FLuc inh-1. Potency, µM (highest dose often 32.7 µM), most hits filed as inhibitors. purified FLuc-C-HiBiT enzyme, luciferin luminescence; also: nearly all actives have a fitted effect of over 70% in size
Large screens that a line does not name were inactive (follow-up assays come after a bar, where shown). Shown are actives, neighbours in structure and some others; about 11% of the full set was active somewhere. Unless noted, calls follow the shape of the dose curve; as a rule, active = well fitted curve in the direction sought with a large enough effect; inconclusive = small, poorly fitted or top-dose-only effect, or another doubt; inactive = no such curve, though single readings can be large; an effect the other way counts as inactive or inconclusive.

CCCCC(=O)Nc1cccc(-c2nc3ccccc3s2)c1	none (no result: FLuc inh-1, HEK293 tox, NIH3T3 tox, NPR1 antag) | FLuc SDR -ATP inactive | FLuc SDR ATP inactive | FLuc inh-2 inconclusive
COc1ccc(-c2ccc3ncc(Nc4cc(F)cc(N5CCOCC5)c4)n3n2)cc1OC	FLuc inh-1 8.91µM, HEK293 tox inconclusive, NIH3T3 tox 17.8µM | FLuc SDR -ATP inactive | FLuc SDR ATP inactive | FLuc inh-2 inconclusive
Cc1ccc2nc(C(=O)N3CCCC3c3cc(C(C)C)on3)cn2c1 (centres undefined)	FLuc inh-1 10µM | FLuc SDR -ATP inactive | FLuc SDR ATP inactive | FLuc inh-2 inconclusive
COc1ccc(CNC(=O)c2ccc3c(c2)N=C(C)c2c(C)ccc(C)c2S3)cc1	HEK293 tox 10µM, NIH3T3 tox inconclusive | FLuc SDR -ATP inactive | FLuc SDR ATP inactive | FLuc inh-2 inactive
CN1c2cc(C(=O)N3CCN(c4ccccc4)CC3)ccc2C(=O)N2CCCCC21 (centres undefined)	HEK293 tox inconclusive
CC(C)CN1CCN(C(=O)c2ccc3c(c2)C(O)CCCCCN3C)CC1 (centres undefined)	HEK293 tox inconclusive
Cc1ccc(CN2CCc3oc(C)c(C(=O)N(C)CC(=O)N4CCCC4)c3C2)cc1	HEK293 tox inconclusive
CCN(CC)CCNC(=O)C12CCCC=C1N(c1ccccc1)C(=O)CC2 (centres undefined)	none
COc1ccc(-c2cc(N3CCCC(NC(=O)c4cccc(Br)c4)C3)n[nH]2)cc1 (centres undefined)	FLuc inh-1 inconclusive, HEK293 tox inconclusive, NIH3T3 tox inconclusive
O=C(O)CCC(=O)N1CCC2(CC1)Cc1ccccc1N(C(=O)C1CCCC1)C2	NIH3T3 tox inconclusive (no result: FLuc inh-1, NPR1 antag)
O=C(NC1CCN(c2ccc3nnc(C4CC4)n3n2)C1)c1ccc(Cl)cc1 (centres undefined)	none (no result: FLuc inh-1, NPR1 antag)
COc1ccccc1Nc1ccnc(N2CCCC(C(=O)N3CCOCC3)C2)n1 (centres undefined)	HEK293 tox inconclusive (no result: FLuc inh-1, NPR1 antag)
O=C(NC1CC1)C1(CCO)CCN(Cc2ccccc2)C1 (centres undefined)	none (no result: FLuc inh-1, NPR1 antag)
O=C(NCc1ccccc1)C1CCCN1Cc1ccc(-c2cncnc2)cc1 (centres undefined)	HEK293 tox inconclusive (no result: FLuc inh-1, NPR1 antag)
COCCC1(CO)CCCN(c2ncc(F)c(N3CCCC3)n2)C1 (centres undefined)	FLuc inh-1 inconclusive, HEK293 tox inconclusive, NIH3T3 tox inconclusive
Cc1ccc(-c2cc3c(=O)n(CCNC(=O)c4ccco4)ccn3n2)c(C)c1	FLuc inh-1 8.9µM, HEK293 tox inconclusive, NIH3T3 tox inconclusive | FLuc SDR -ATP inactive | FLuc SDR ATP inactive | FLuc inh-2 inconclusive
CN1CC(=O)N(C2CCCNCC2)Cc2c(NCCCO)ncnc21 (centres undefined)	none (no result: FLuc inh-1, NPR1 antag)
COc1ccc2cc(C3CN(C(=O)Cc4ccc(O)cc4)CCO3)ccc2c1 (centres undefined)	FLuc inh-1 8.9µM, HEK293 tox inconclusive, NIH3T3 tox inconclusive, NPR1 antag inconclusive | FLuc SDR -ATP inactive | FLuc SDR ATP inactive | FLuc inh-2 inconclusive
COc1ccc(-c2cc(N3CCCC(NC(=O)c4ccc5[nH]ccc5c4)C3)n[nH]2)cc1 (centres undefined)	FLuc inh-1 4.47µM, HEK293 tox inconclusive, NIH3T3 tox inconclusive | FLuc SDR -ATP inactive | FLuc SDR ATP inactive | FLuc inh-2 4.95µM
N#Cc1c(NC(=O)c2cccc3ccccc23)sc2c1CCCC2	none (no result: FLuc inh-1, HEK293 tox, NIH3T3 tox, NPR1 antag) | FLuc SDR -ATP inactive | FLuc SDR ATP inactive | FLuc inh-2 inactive
Cc1ccc(C(=O)Nc2cccc3cccnc23)cc1Cl	none (no result: FLuc inh-1, HEK293 tox, NIH3T3 tox, NPR1 antag) | FLuc SDR -ATP inactive | FLuc SDR ATP inactive | FLuc inh-2 inactive
O=C(NCc1cccc(Cl)c1)c1cc(-c2cccc(C(F)(F)F)c2)c2nncn2n1	none (no result: FLuc inh-1, NPR1 antag)
COC(=O)N1CCN(CCCn2nc3n(c2=O)CCCC3)CC1	none (no result: FLuc inh-1, NPR1 antag)
CN(Cc1nnc(C(=O)N2CCC[C@@H]2c2cccc(F)c2)n1-c1ccccc1)c1ccccc1	HEK293 tox inconclusive, NIH3T3 tox inconclusive
COCCNc1ncc(-c2ccc(NC(C)=O)cc2)c2c1OCC2	HEK293 tox inconclusive, NIH3T3 tox inconclusive
Cc1ccc(C(=O)N2CCC(C(=O)N3CCC(c4nc5ccncc5[nH]4)C3)CC2)cc1 (centres undefined)	none (no result: FLuc inh-1, NPR1 antag)
COc1cccc(CC(=O)Nc2ccc(-c3nc4ccccc4s3)cc2)c1	none (no result: FLuc inh-1, HEK293 tox, NIH3T3 tox, NPR1 antag) | FLuc SDR -ATP inactive | FLuc SDR ATP inactive | FLuc inh-2 inconclusive
CSCC(=O)Nc1nn(-c2ccc(F)cc2)c2cccc(N3CCOCC3)c12	FLuc inh-1 6.3µM, HEK293 tox inconclusive, NIH3T3 tox inconclusive, NPR1 antag inconclusive | FLuc SDR -ATP inactive | FLuc SDR ATP inactive | FLuc inh-2 inconclusive
CC1=C[C@@H](CN2CCN(c3ccccn3)CC2)[C@H](C(C)C)C[C@H]1Cc1nnc(-c2ccc([N+](=O)[O-])cc2)o1	HEK293 tox inconclusive, NIH3T3 tox inconclusive
COc1ccc(-c2nc3ccccc3s2)cc1NC(=O)COc1ccc(C)cc1	none (no result: FLuc inh-1, HEK293 tox, NIH3T3 tox, NPR1 antag) | FLuc SDR -ATP inactive | FLuc SDR ATP inactive | FLuc inh-2 inactive
O=C(NCC(F)F)C1CCN(c2nc3ncccc3o2)CC1	none (no result: FLuc inh-1, NPR1 antag)
Cc1ccc(CN2C(=O)NC3(CCCN(C(=O)c4cc(Cl)ccc4F)C3)C2=O)cc1 (centres undefined)	HEK293 tox inconclusive
COc1cc(C(=O)NC2CCCN(c3cc(-c4ccc(F)cc4)[nH]n3)C2)cc(OC)c1OC (centres undefined)	FLuc inh-1 12.6µM, HEK293 tox inconclusive, NIH3T3 tox inconclusive | FLuc SDR -ATP inactive | FLuc SDR ATP inactive | FLuc inh-2 inconclusive
CCCn1ncc(N2CCC(C(=O)N3CCN(CC(=O)NCc4ccccc4)CC3)CC2)cc1=O	HEK293 tox inconclusive (no result: FLuc inh-1, NPR1 antag)
CCCCn1c(=O)c(C(=O)N2CCN(C(=O)N(C)C)CC2)nc2cccnc21	none (no result: FLuc inh-1, NPR1 antag)
COc1ccc(-c2cc(N3CCCC(NC(=O)c4cccc(OC)c4)C3)n[nH]2)cc1 (centres undefined)	FLuc inh-1 7.08µM, HEK293 tox 25.1µM, NIH3T3 tox inconclusive | FLuc SDR -ATP inactive | FLuc SDR ATP inactive | FLuc inh-2 inconclusive
COc1ccccc1CN1CCc2nc(C(=O)NCc3cccc(F)c3)oc2CC1	HEK293 tox inconclusive, NIH3T3 tox inconclusive
O=C1c2cnc(-c3ccc(Cl)cc3)nc2OCCN1CC1CC1	none (no result: FLuc inh-1, HEK293 tox, NIH3T3 tox, NPR1 antag) | FLuc SDR -ATP inactive | FLuc SDR ATP inconclusive | FLuc inh-2 4µM

Assay outcomes deposited in PubChem BioAssay by National Center for Advancing Translational Sciences (NCATS).
